Test results published in PubChem BioAssay (NCI).
About 79,000 compounds went through this panel and 15% of them were active in at least one assay; those are over-represented in the sample as a whole. Calls of active or inactive are those of the source. Cut-off read from the data, not from the text of the source: active = growth inhibition above about 70%; inactive = the rest.

Tests used:
[1] = NCI Yeast Anticancer Drug Screen. Data for the rad52 strain (AID 147);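 note: 0% = growth of vehicle-treated control cultures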; details: S. cerevisiae rad52 mutant growth inhibition, hits give high values
Method in brief: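 Here a repair-compromised yeast strain receives each compound; its growth is then quantified and normalised to vehicle-only controls.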

[2] = NCI Yeast Anticancer Drug Screen. Data for the wt1 strain (AID 149);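 note: 0% = growth of vehicle-treated wt1 cultures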; details: S. cerevisiae wt1 strain (SPY 50644) growth inhibition, hits give high values
Method in brief: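 Readout: yeast growth inhibition, normalised to vehicle controls, in the wt1 strain exposed to test compounds.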

[3] = NCI Yeast Anticancer Drug Screen. Data for the rad50EPP+ strain (AID 151);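 note: 0% = growth of vehicle-treated control cultures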; details: S. cerevisiae rad50 mutant strain, hits give high values
Method in brief: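 Read-out is yeast growth inhibition relative to vehicle; cells used were the rad50EPP+ strain.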

[4] = NCI Yeast Anticancer Drug Screen. Data for the mgt1 strain (AID 153); details: S. cerevisiae mgt1 mutant growth inhibition, hits give high values
Method in brief: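 Measured: inhibition of mgt1 yeast growth by compound, normalized to vehicle-treated cultures.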

[5] = NCI Yeast Anticancer Drug Screen. Data for the rad50 strain (AID 155);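 note: 0% = growth of vehicle-only cultures of the same strain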; details: S. cerevisiae rad50 strain growth inhibition, hits give high values
Method in brief: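 Compounds were tested on a yeast strain with an engineered DNA damage repair alteration; the reported value is growth inhibition normalised to vehicle treatment.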

[6] = NCI Yeast Anticancer Drug Screen. Data for the mec2-1 strain (AID 157); details: S. cerevisiae mec2-1 strain, hits give high values
Method in brief: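 Using mec2-1 yeast: add compound, measure growth, express inhibition versus vehicle-treated cultures.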

[7] = NCI Yeast Anticancer Drug Screen. Data for the rad14 strain (AID 159);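 note: 0% = growth of vehicle-treated control cultures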; details: S. cerevisiae rad14 strain growth inhibition, hits give high values
Method in brief: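 Compound-treated yeast with a defined DNA-repair lesion; growth inhibition normalised to vehicle-treated cultures.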

[8] = NCI Yeast Anticancer Drug Screen. Data for the sgs1 mgt1 strain (AID 161);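 note: 0% = growth of cultures given vehicle only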; details: S. cerevisiae sgs1 mgt1 strain, hits give high values
Method in brief: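 This yeast growth screen uses a strain with defined DNA-repair lesions; compound-treated growth is compared with vehicle-treated growth.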

[9] = NCI Yeast Anticancer Drug Screen. Data for the CLN2oe strain (AID 163);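 note: 0% = growth of vehicle-only control cultures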; details: S. cerevisiae CLN2oe strain, hits give high values
Method in brief: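 Whole-cell yeast growth assay. A strain engineered for altered cell-cycle control received compound, and inhibition relative to vehicle-treated cultures was recorded.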

[10] = NCI Yeast Anticancer Drug Screen. Data for the cln2 rad14 strain (AID 165);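 note: 0% = growth equal to vehicle treated cultures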; details: S. cerevisiae cln2 rad14 strain, hits give high values
Method in brief: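 Yeast strain cln2 rad14, bearing defects in cell cycle control and DNA repair, serves as the test system; values reflect growth inhibition compared with vehicle.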

[11] = NCI Yeast Anticancer Drug Screen. Data for the bub3 strain (AID 167); details: S. cerevisiae bub3 mutant strain, hits give high values
Method in brief: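 Growth of a checkpoint-deficient yeast mutant is measured after compound exposure. Values represent inhibition relative to vehicle.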

[12] = NCI Yeast Anticancer Drug Screen. Data for the wt2 strain (AID 169);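 note: 0% = growth of vehicle-treated yeast cultures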; details: S. cerevisiae wt2 strain growth inhibition, hits give high values
Method in brief: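 Treated yeast vs. vehicle-treated yeast: growth inhibition determined.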

[13] = NCI Yeast Anticancer Drug Screen. Data for the mlh1 strain (AID 171);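 note: 0% = growth of vehicle-treated control cultures of the same strain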; details: S. cerevisiae mlh1 strain growth inhibition, hits give high values
Method in brief: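 A yeast strain with a defined genetic lesion serves as the test organism. Cultures receive compound or vehicle, and growth is measured.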

[14] = NCI Yeast Anticancer Drug Screen. Data for the sgs1 strain (AID 173);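 note: 0% = growth of vehicle-only control cultures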; details: S. cerevisiae sgs1 mutant, hits give high values
Method in brief: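 A genetically defined yeast mutant is incubated with the test compound, and its growth is compared to that of the same strain given vehicle.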

[15] = NCI Yeast Anticancer Drug Screen. Data for the mlh1 rad18 strain (AID 175); details: S. cerevisiae mlh1 rad18 strain growth inhibition, hits give high values
Method in brief: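 Steps: expose repair-defective yeast to compound; measure growth; express inhibition against vehicle-treated controls.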

[16] = NCI Yeast Anticancer Drug Screen. Data for the rad18 strain (AID 177); details: S. cerevisiae rad18 mutant growth inhibition, hits give high values
Method in brief: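 Measured value is growth inhibition of a yeast strain bearing a DNA repair alteration, referenced to vehicle-treated cells.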

[17] = at 5.0 µM (retest, dose inferred, filed as 0.5)
[18] = at 50.0 µM (retest, dose inferred, filed as 5.0)

Measured: growth inhibition

O=C(CCCN1CCC2(CC1)CC(=O)N(N1CCCCCC1)C2=O)c1ccc(F)cc1
inactive: [1]; at 1.2 µM 23% | [1]; at 3.7 µM 34% | [1]; at 11.0 µM 46% | [1]; at 33.0 µM 53% | [1]; at 100.0 µM 65% | [2]; at 1.2 µM 11% | [2]; at 3.7 µM 24% | [2]; at 11.0 µM 25% | [2]; at 33.0 µM 34% | [2]; at 100.0 µM 41% | [3]; at 1.2 µM -2% | [3]; at 3.7 µM -2% | [3]; at 11.0 µM -1% | [3]; at 33.0 µM -1% | [3]; at 100.0 µM 0% | [4]; at 1.2 µM 32% | [4]; at 3.7 µM 45% | [4]; at 11.0 µM 67% | [5]; at 1.2 µM 29% | [5]; at 3.7 µM 26% | [5]; [17] 14% | [5]; at 11.0 µM 33% | [5]; at 33.0 µM 49% | [5]; [18] 46% | [5]; at 100.0 µM 61% | [6]; at 1.2 µM 25% | [6]; at 3.7 µM 28% | [6]; [17] 13% | [6]; at 11.0 µM 31% | [6]; at 33.0 µM 40% | [6]; [18] 41% | [6]; at 50.0 µM 45.8% | [6]; at 100.0 µM 45% | [7]; at 1.2 µM 45% | [7]; at 3.7 µM 51% | [7]; at 11.0 µM 64% | [8]; [17] 45% | [9]; at 1.2 µM 49% | [9]; at 3.7 µM 45% | [9]; at 11.0 µM 58% | [10]; [17] 63% | [11]; at 1.2 µM 40% | [11]; at 3.7 µM 41% | [11]; [17] 36% | [11]; at 11.0 µM 51% | [11]; at 33.0 µM 61% | [11]; [18] 41% | [11]; at 100.0 µM 66% | [12]; at 1.2 µM 20% | [12]; at 3.7 µM 32% | [12]; at 11.0 µM 41% | [12]; at 33.0 µM 53% | [12]; at 100.0 µM 68% | [13]; at 1.2 µM 25% | [13]; at 3.7 µM 30% | [13]; at 11.0 µM 41% | [13]; at 33.0 µM 52% | [13]; at 100.0 µM 63% | [14]; at 1.2 µM 43% | [14]; at 3.7 µM 45% | [14]; at 11.0 µM 65% | [15]; [17] 25% | [15]; [18] 56% | [16]; at 1.2 µM 29% | [16]; at 3.7 µM 49% | [16]; at 11.0 µM 57% | [16]; at 33.0 µM 66% | [16]; at 100.0 µM 65%
active: [4]; at 33.0 µM 75% | [4]; at 100.0 µM 89% | [5]; at 50.0 µM 80.8% | [7]; at 33.0 µM 73% | [7]; at 100.0 µM 87% | [8]; [18] 74% | [8]; at 50.0 µM 84.4% | [9]; at 33.0 µM 71% | [9]; at 100.0 µM 79% | [10]; [18] 82% | [10]; at 50.0 µM 72% | [11]; at 50.0 µM 73.3% | [14]; at 33.0 µM 73% | [14]; at 100.0 µM 77% | [15]; at 50.0 µM 76%
